# Measured values from PubChem BioAssay (NCATS).
# Inconclusive results are not listed. Entries that show only a call come without a potency. A number with no mark means an inactive call. Activity calls are given as the source filed them. The call rests on the fitted dose curve; in most records, active means well fitted curve in the direction sought with a large enough effect; inconclusive means small, poorly fitted or top-dose-only effect, or another doubt; inactive means no such curve, though single readings can be large; an effect the other way counts as inactive or inconclusive. Peptide text beside a SMILES is read from it. * marks the point of attachment. Cbz = O=C(OCc1ccccc1)*; CH2F = FC*
# Legend:
# [1] = biological target: Luciferin 4-monooxygenase (Photinus pyralis) (UniProt P08659); assay: Biochemical firefly luciferase enzyme assay for NPC (AID 624030);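 further: purified P. pyralis luciferase at 10 nM with luciferin and ATP substrate; nearly all actives have a fitted effect of over 70% in size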
# In short: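 Purified P. pyralis luciferase at 10 nM in 50 mM Tris Acetate (final), luminescence read within 5 minutes of enzyme addition to compounds. Activity normalised to PTC124 versus DMSO; concentration-response curves classed by r2, magnitude and activity.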
# [2] = qHTS Assay for Identifying Gametocytocidal Compounds (AID 743244);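 further: actives lower the fluorescent signal which means gametocytes are killed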; conditions: P. falciparum 3D7 stage III-V gametocytes, alamarBlue, 72 h; max response: active compounds read low
# In short: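 Viability read-out was resazurin reduction (alamarBlue, 24 h) measured at Ex 525/Em 598 nm. Beforehand, late-stage (III-V) 3D7 P. falciparum gametocytes at 20,000 cells/well were incubated with compound 72 h at 37C under 5% CO2.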
# [3] = P-glycoprotein substrates identified in KB-8-5-11 adenocarcinoma cell line, qHTS therapeutic library screen (AID 1346987); further: nearly all actives have a fitted effect of over 65% in size
# In short: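 Human cervical adenocarcinoma KB-8-5-11 cells, selected in colchicine to over-express P-gp and assayed without it, were exposed for 72 h to titrated compounds. An ATP-based luminescent viability signal gave AC50.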
# KB-3-1 = assay: Cytotoxic Profiling of Annotated Libraries Using Quantitative High-Throughput Screening (AID 1296008); conditions: Five cell lines viability, CellTiter-Glo ATP luminescence, 48-72 h; max response: active compounds read low; further: nearly all actives have a fitted effect of over 60% in size
# In short: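 Cells exposed to compounds for 48 or 72 hr at 37 degrees Celsius. Viability read as ATP-coupled luminescence with CellTiter-Glo after 10 min at room temperature.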
# astro = assay: Drug repurposing screens with cells derived from glioblastoma tumor samples (AID 1345199); conditions: viability, ATP luminescence, 48 h; series mostly up to 45.9 µM; further: nearly all actives have a fitted effect of over 40% in size
# In short: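 Primary testing used CD133+ neurospheres from four GBM patients, seven concentrations, 48 h exposure and ATP-based viability; confirmation added three slower-growing patient lines.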
# CRL-7250 = normal cell line; assay: qHTS assay to identify novel small-molecules to repurpose for Merkel cell carcinoma treatment (AID 1296009); conditions: MCC and control cell lines, CellTiter-Glo viability, 72 h; series mostly up to 92 µM; further: nearly all actives have a fitted effect of over 60% in size
# In short: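 CellTiter-Glo luminescence after 72 hr compound exposure at 37 degree celsius gave cell viability. Libraries NPC and MIPE were run as 8- and 11-point dose responses; RLUs normalized to DMSO (negative) and no-cell (cytotoxicity) controls.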
# Sequence of Luciferin 4-monooxygenase (Photinus pyralis) (P08659 whole entry, looked up): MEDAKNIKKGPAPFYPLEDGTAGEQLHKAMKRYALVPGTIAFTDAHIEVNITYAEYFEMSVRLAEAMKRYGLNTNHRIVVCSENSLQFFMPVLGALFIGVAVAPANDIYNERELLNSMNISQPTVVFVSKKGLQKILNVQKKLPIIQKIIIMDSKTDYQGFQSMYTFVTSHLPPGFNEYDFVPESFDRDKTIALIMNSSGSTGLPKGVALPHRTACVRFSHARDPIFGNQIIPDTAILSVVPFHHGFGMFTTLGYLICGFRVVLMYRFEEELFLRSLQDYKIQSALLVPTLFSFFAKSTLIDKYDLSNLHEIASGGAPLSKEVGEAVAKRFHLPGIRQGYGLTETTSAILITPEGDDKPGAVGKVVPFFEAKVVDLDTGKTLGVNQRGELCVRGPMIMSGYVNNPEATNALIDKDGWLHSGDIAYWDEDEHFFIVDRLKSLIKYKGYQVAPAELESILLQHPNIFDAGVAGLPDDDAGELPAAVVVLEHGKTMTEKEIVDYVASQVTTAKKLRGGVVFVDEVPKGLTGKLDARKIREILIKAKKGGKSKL
structure (smiles),measurement,setting,value
COc1cc(C[C@H](C)N)c(OC)cc1Br,Potency,[1],inactive
same,max response,[2],-8.52%
same,Potency,[3],inactive
same,max response,KB-3-1,-6.95%
same,Potency,astro,inactive
C[C@@H]1O[C@@H](OC2C(CO)OC(OCC3OC(OC(=O)[C@]45CCC(C)(C)CC4C4=CCC6[C@@]7(C)CC[C@@H](O)[C@](C)(C(=O)O)C7CC[C@@]6(C)[C@]4(C)CC5)C(O)C(O)C3O)C(O)C2O)[C@H](O)[C@H](O)[C@H]1O (stereo partly drawn),outcome,CRL-7250,inactive [at 9.27 µM]
CN(C)C(=O)C(O)C(Cc1ccccc1)NC(=O)c1cc2cc(Cl)ccc2[nH]1 (stereo not drawn),Potency,CRL-7250,inactive
COc1ccc(/C=C/C(N)=O)cc1OC,Potency,CRL-7250,inactive
CC1[C@@H](O)[C@@H](O)C2[C@]3(C)C(C[C@H]4OC(=O)[C@H](O)[C@]1(O)[C@@]24C)C(C)(O)C[C@H](O)[C@H]3O (stereo partly drawn),Potency,CRL-7250,inactive
COC(=O)C1=COC(OC2OC(CO)C(O)C(O)C2O)C2C(COC(=O)/C=C/c3ccc(O)cc3)C(O)C(O)C12 (stereo not drawn),Potency,CRL-7250,inactive
CC(=O)N[C@@H](Cc1c[nH]c2ccccc12)C(=O)N[C@@H](CCC(=O)O)C(=O)N[C@@H](Cc1cnc[nH]1)C(=O)N[C@@H](CC(=O)O)C(=O)Nc1ccc2c(C(F)(F)F)cc(=O)oc2c1 (HELM PEPTIDE1{[ac].W.E.H.D.[O=c1cc(C(F)(F)F)c2ccc(N[*:1])cc2o1]}$$$$V2.0),Potency,CRL-7250,inactive
C[C@H]1CC[C@@]2(OC1)O[C@H]1CC3C4CC[C@H]5C[C@@H](O)CC[C@]5(C)C4=CC(=O)[C@]3(C)[C@H]1[C@@H]2C (stereo partly drawn),Potency,CRL-7250,inactive
CN1CCc2cc(Cl)c(O)cc2[C@@H](c2cccc3c2OCC3)C1,Potency,CRL-7250,inactive
O=C(Nc1ccccc1Br)NC1CCN(c2ccc(C(F)(F)F)cn2)C1 (stereo not drawn),Potency,CRL-7250,inactive
CC(C)(CO)c1cc2cc(NC(=O)C3(c4ccc5c(c4)OC(F)(F)O5)CC3)c(F)cc2n1CC(O)CO (stereo not drawn),Potency,CRL-7250,inactive
C[C@@H]1O[C@@H](O[C@H]2[C@H](OC(=O)[C@]34CCC(C)(C)C[C@H]3C3=CCC5[C@@]6(C)C[C@H](O)[C@H](O[C@@H]7O[C@H](C(=O)O)[C@@H](O)[C@H](O)[C@H]7O)[C@@](C)(CO)C6[C@H](O)C[C@@]5(C)[C@]3(C)C[C@H]4O)O[C@@H](CO)[C@@H]2O)[C@H](O)[C@H](O)[C@H]1O[C@@H]1OC[C@@H](O)[C@H](O[C@H]2OC[C@](O)(CO)[C@H]2O)[C@H]1O (stereo partly drawn),outcome,CRL-7250,inactive [at 9.27 µM]
C[C@@H]1[C@H]2[C@H](O[C@@H]3O[C@H](CO)[C@@H](O)[C@H](O)[C@H]3O)OC=C(C(=O)O)[C@H]2C[C@@H]1O,Potency,CRL-7250,inactive
COc1cc(O)c2c(c1Cl)CC(C)OC2=O (stereo not drawn),Potency,CRL-7250,inactive
CC1(CO)CC[C@]2(C(=O)O[C@@H]3O[C@H](CO)[C@@H](O)[C@H](O)[C@H]3O)CC[C@]3(C)C(=CCC4[C@@]5(C)C[C@H](O)[C@H](O[C@@H]6OC[C@@H](O)[C@H](O)[C@H]6O)[C@@](C)(CO)C5CC[C@]43C)C2C1 (stereo partly drawn),outcome,CRL-7250,inactive [at 9.27 µM]
CNc1cc2[nH]c(=O)n(-c3ccc(NC(=O)NS(=O)(=O)c4ccc(Cl)s4)cc3)c(=O)c2cc1F,Potency,CRL-7250,inactive
CC(CCO)CCC1C2(C)CCCC(C)(C)C2CC[C@@]1(C)O (stereo partly drawn),Potency,CRL-7250,inactive
O=C(Nc1ccccc1-c1cn2c(CN3CCNCC3)csc2n1)c1ccc2ccccc2n1,Potency,CRL-7250,inactive
CC(=O)OC1C(O)C2C(C)C3=CC(=O)OC3(O)CC2C2(C)CCCC(C)(CO)C12 (stereo not drawn),Potency,CRL-7250,inactive
CC1OC(OC2C(OC3C(O[C@H]4CC[C@@]5(C)C(CC[C@]6(C)C5CC=C5C7CC(C)(C)CC(O)[C@]7(C)CC[C@]56C)C4(C)C)OC(C(=O)O)C(O)C3O)OCC(O)C2O)C(O)C(O)C1O (stereo partly drawn),outcome,CRL-7250,inactive [at 9.27 µM]
COc1ccccc1N1CCN(CC(C(=O)NC(C)(C)C)c2ccccc2)CC1 (stereo not drawn),Potency,CRL-7250,inactive
CC1(C)CC(=O)N(CCCCN2CCN(c3ncccn3)CC2)C(=O)C1,Potency,CRL-7250,inactive
C=C[C@H]1CN2CC[C@H]1C[C@@H]2C(O)c1ccnc2ccc(OC)cc12 (stereo partly drawn),Potency,CRL-7250,inactive
COc1c(C(C)C)c(O)c(O)c2c1C(OC)[C@H]1OC(=O)[C@@]23CCCC(C)(C)[C@H]13 (stereo partly drawn),Potency,CRL-7250,inactive
Cc1ncc(Cl)cc1NCc1ccc(C(=O)NC(CC2CCCC2)C(=O)NC2CC2)s1 (stereo not drawn),Potency,CRL-7250,inactive
NC(N)=NCCC[C@H](NC(=O)c1sccc1NS(=O)(=O)c1cccc2nsnc12)C(=O)O,Potency,CRL-7250,inactive
CC1CCCCCCCc2cc(O)cc(O)c2C(=O)O1 (stereo not drawn),Potency,CRL-7250,inactive
CC/C=C\CC1C(=O)C=CC1(CCCCC1CCC(=O)O1)OC(C)=O (stereo not drawn),Potency,CRL-7250,inactive
O=C(O[C@H]1[C@@H]2C=CO[C@@H](O[C@@H]3O[C@H](CO)[C@@H](O)[C@H](O)[C@H]3O)[C@@H]2[C@@]2(CO)O[C@@H]12)c1ccc(O)c(O)c1,Potency,CRL-7250,inactive
C[C@@H]1O[C@@H](O[C@H]2[C@H](OC(=O)[C@]34CCC(C)(C)C[C@H]3C3=CCC5[C@@]6(C)C[C@H](O)[C@H](O[C@@H]7O[C@H](CO)[C@@H](O[C@H]8OC[C@](O)(CO)[C@H]8O)[C@H](O)[C@H]7O)[C@@](C)(CO)C6[C@H](O)C[C@@]5(C)[C@]3(C)C[C@H]4O)OC[C@H](O)[C@@H]2O)[C@H](O)[C@H](O)[C@H]1O[C@@H]1OC[C@@H](O)[C@H](O[C@@H]2OC[C@](O)(CO)[C@H]2O)[C@H]1O (stereo partly drawn),outcome,CRL-7250,inactive [at 9.27 µM]
CC1(C)CCC[C@@]2(C)[C@H]1[C@H](O)C=C1COC(=O)[C@@]12O,Potency,CRL-7250,inactive
OC[C@H]1O[C@@H](Oc2ccc(O)c3cccc(O)c23)[C@H](O)[C@@H](O)[C@@H]1O,Potency,CRL-7250,inactive
Nc1nc2c(cnn2CCCc2ccc(O)cc2)c2nc(-c3ccco3)nn12,Potency,CRL-7250,inactive
C=C(COC(=O)CC(C)C)C1Cc2cc(C(C)=O)ccc2O1 (stereo not drawn),Potency,CRL-7250,inactive
C[C@@H]1CCC2C(C)(C)[C@H](O)CC[C@]2(C)[C@@]12Cc1c(O)cc3c(c1O2)CN([C@@H](CCC(=O)O)C(=O)O)C3=O (stereo partly drawn),Potency,CRL-7250,inactive
CC/C(=C(\c1ccc(O)cc1)c1ccc(OCCNC)cc1)c1ccccc1,Potency,CRL-7250,inactive
CC(C)c1cc2c(c(O)c1O[C@@H]1O[C@H](CO)[C@@H](O)[C@H](O)[C@H]1O)CC1(O)CCC(O)C(C)(C)C1CC2 (stereo partly drawn),Potency,CRL-7250,inactive
O=C(Nc1ccn[nH]1)c1c(F)cccc1F,Potency,CRL-7250,inactive
COc1cc(C(C)=O)c(OC)c2c1OC(C)(C)C=C2,Potency,CRL-7250,inactive
CC1=C2CC(C)(C)CC2C(O)C2=C(C1)C(=O)OC2O (stereo not drawn),Potency,CRL-7250,inactive
COC(=O)C1=COC(OC2OC(CO)C(O)C(O)C2O)C2C1C=CC2(O)CO (stereo not drawn),Potency,CRL-7250,inactive
OC[C@H]1O[C@@H](OCCc2ccccc2)[C@H](O[C@@H]2OC[C@@H](O)[C@H](O)[C@H]2O)[C@@H](O)[C@@H]1O,Potency,CRL-7250,inactive
Oc1ccc([C@H]2COc3cc(O)ccc3C2)cc1,Potency,CRL-7250,inactive
CCOC(=O)c1cc(C#N)c(N2CCC(C(=O)NS(=O)(=O)Cc3ccccc3)CC2)nc1C,Potency,CRL-7250,inactive
CC(C)C1CCC(CO)=CC1/C=C(\CO)C(=O)OCC1(O)CCC(C(C)C)C2C=C(C(=O)O)COC(=O)C21 (stereo not drawn),Potency,CRL-7250,inactive
CC(=O)C1CCC(=O)N1Cc1ccccc1 (stereo not drawn),Potency,CRL-7250,inactive
CC1(C)CC[C@]2(C(=O)O)CC[C@]3(C)C(=CCC4[C@@]5(C)C[C@@H](O)[C@H](O)[C@](C)(CO)C5CC[C@]43C)[C@@H]2[C@@H]1O (stereo partly drawn),Potency,CRL-7250,inactive
C[C@@H]1O[C@@H](O[C@H]2[C@H](O[C@H]3[C@H](O[C@H]4CC[C@@]5(C=O)C(CC[C@]6(C)C5CC=C5C7CC(C)(C)C[C@@H](O)[C@]7(C)CC[C@]56C)C4(C)C)O[C@H](C(=O)O)[C@@H](O)[C@@H]3O)OC[C@@H](O)[C@@H]2O)[C@H](O)[C@H](O)[C@H]1O (stereo partly drawn),outcome,CRL-7250,inactive [at 9.27 µM]
COC(=O)CC[C@H](NC(=O)[C@H](CC(C)C)NC(=O)OCc1ccccc1)C(=O)N[C@@H](Cc1cnc[nH]1)C(=O)N[C@@H](CC(=O)OC)C(=O)CF (Cbz-LE(OMe)HD(OMe)-CH2F),outcome,CRL-7250,inactive [at 9.27 µM]
CN1CCN(C2=Nc3ccccc3Nc3ccc(OS(=O)(=O)C(F)(F)F)cc32)CC1,Potency,CRL-7250,inactive
On1ncc(C2CCNCC2)c1-c1cccc(-c2ccccc2)c1,Potency,CRL-7250,inactive
CC1=C2C(=O)C=C(CO)C2[C@H]2OC(=O)[C@H](C)[C@@H]2[C@@H](OC(=O)Cc2ccc(O)cc2)C1 (stereo partly drawn),Potency,CRL-7250,inactive
CC(=O)OC1CC(C)C2(CCC3(CC(=O)OC3O)O2)C2(C)CCCC(C)(C)C12 (stereo not drawn),Potency,CRL-7250,inactive
C=C1C(=O)O[C@@H]2C[C@H](C)[C@@]3(O)C=C(C(C)=O)[C@]4(CC3C[C@H]12)C(=O)O[C@H]1C[C@@H](C)C(CCC(C)=O)=CC[C@H]14 (stereo partly drawn),Potency,CRL-7250,inactive
